This passage reports growth results from PubChem BioAssay (NCI).

The panel holds about 83,000 compounds, 20% with a hit somewhere; the sample as a whole holds those more often.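 Negative percent growth values reflect cell death: -40 means 40% of the cells present at the start died, and -100 means all died.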 A number with no mark means an inactive call. The source made the active and inactive calls. The calls were made as follows: active = growth percent below 10; inactive = the rest.

Test systems include DU-145 prostate; K-562 leukemia; MALME-3M melanoma; MDA-MB-231 breast; RXF 393 renal; SF-268 CNS; SF-295 CNS; SF-539 CNS; UACC-257 melanoma; M14 melanoma; HCT-15 colon; HT29 colon; SNB-75 CNS; SNB-19 CNS; U251 CNS; PC-3 prostate; SK-MEL-5 melanoma; UACC-62 melanoma; LOX IMVI melanoma.
Holding throughout (assay): NCI-60 one-dose screen, 48 h (100 = growth as untreated, 0 = no growth, -100 = all killed)
What all share (conditions): 10 µM unless noted

In the case of `Cc1c(-c2ccc(-c3ccccc3F)cc2)nc2ccc(F)cc2c1C(=O)O`, the growth in the test on DU-145 prostate was 42.5%; in the test with K-562 leukemia, 26.3%; in the test on MALME-3M melanoma it was 62.8%; in the test with MDA-MB-231 breast, 65.2%; with RXF 393 renal, 37.2%; with SF-268 CNS it was 50.7%. In addition, the growth in the test on SF-295 CNS is 22.8%; with SF-539 CNS it was 29%; in the test on UACC-257 melanoma it was 19.8%; in the test with M14 melanoma, 53.7%; in the test on HCT-15 colon, 29%; in the test with HT29 colon, 28.3%. For the same molecule, the growth was 60.9% in the test on SNB-75 CNS; 41% in the test with SNB-19 CNS; 31.9% in the test on U251 CNS; 33.2% in the test with PC-3 prostate; 40.4% in the test with SK-MEL-5 melanoma; 39.5% in the test with UACC-62 melanoma. Moreover, the growth with LOX IMVI melanoma is 9.11% (active).

Consider `N#Cc1nc(-c2cccc(Br)c2)cc(-c2ccc(Nc3nc(N4CCCCC4)nc(N4CCCCC4)n3)cc2)c1N`, for which the growth was -39% (active) in the test with DU-145 prostate; 4.51% (active) with K-562 leukemia; -80.9% (active) with MALME-3M melanoma; -67.4% (active) with MDA-MB-231 breast; -70.9% (active) in the test with RXF 393 renal; 5.03% (active) with SF-268 CNS. The growth in the test on SF-295 CNS is 82.8%; in the test with SF-539 CNS, -75.9% (active); in the test with UACC-257 melanoma, -35.8% (active); with M14 melanoma it was 2.1% (active); in the test on HCT-15 colon, -39% (active); in the test on HT29 colon it was -24.6% (active). For the same molecule, the growth with SNB-75 CNS is -45.1% (active); in the test with SNB-19 CNS, 52.7%; in the test with U251 CNS, -15.8% (active); with PC-3 prostate, 12%; in the test on SK-MEL-5 melanoma, -49.3% (active); in the test with UACC-62 melanoma, -35.9% (active). The growth in the test with LOX IMVI melanoma is -95.7% (active).

For `COc1cc2nccc(Oc3ccc(NC(=O)C4(C(=O)Nc5ccc(F)cc5)CC4)cc3)c2cc1Oc1ccc(N)cn1`, the growth with DU-145 prostate was 49.5%; with K-562 leukemia, 3.07% (active); in the test with MALME-3M melanoma, 43.1%; in the test on MDA-MB-231 breast, 42.7%; in the test on RXF 393 renal it was 11.5%; with SF-268 CNS it was 36.8%. The growth with SF-295 CNS is 0.157% (active); with SF-539 CNS it was 5.06% (active); in the test on UACC-257 melanoma, 34%; in the test on M14 melanoma, 39.8%; with HCT-15 colon, 27.9%; in the test with HT29 colon it was 9.65% (active). Moreover, the growth with SNB-75 CNS was -12.5% (active); with SNB-19 CNS it was 54.5%; with U251 CNS, 33.6%; with PC-3 prostate it was 24.5%; in the test with SK-MEL-5 melanoma it was 39.2%; in the test with UACC-62 melanoma, 5.29% (active). For the same molecule, in the test with LOX IMVI melanoma, the growth is 10.7%.

Turning to `COc1ccc(-c2oc(=O)ccc2-c2cc(OC)c(OC)c(OC)c2)cc1F`, the growth with DU-145 prostate was 109%; in the test on K-562 leukemia, 26.7%; in the test on MALME-3M melanoma, 68.9%; in the test on MDA-MB-231 breast it was 77.3%; with RXF 393 renal, 90.9%; with SF-268 CNS, 95.3%. In addition, the growth in the test on SF-295 CNS is 62.4%; in the test with SF-539 CNS it was 80.4%; in the test on UACC-257 melanoma, 66.4%; in the test with M14 melanoma it was 60.8%; with HCT-15 colon, 68.2%; with HT29 colon, 44.4%. In addition, the growth in the test on SNB-75 CNS was 106%; in the test on SNB-19 CNS, 92.1%; with U251 CNS, 81.9%; in the test with PC-3 prostate, 66.4%; with SK-MEL-5 melanoma, 66.5%; in the test on UACC-62 melanoma it was 53.6%. Besides, the growth in the test with LOX IMVI melanoma is 67.4%.

Take `CCN(CC)CCCC(C)Nc1cnc(C(=O)Nc2cccc3ccc(OC)nc23)cn1` (configuration not stated): the growth in the test on DU-145 prostate was 78.8%; in the test with K-562 leukemia it was -57.1% (active); with MALME-3M melanoma it was -69.8% (active); in the test with MDA-MB-231 breast, 71.8%; in the test on RXF 393 renal, 46%; in the test on SF-268 CNS, 63%. Moreover, the growth in the test on SF-295 CNS is 101%; in the test on SF-539 CNS, 0.457% (active); in the test with UACC-257 melanoma, -39% (active); in the test with M14 melanoma, -75.6% (active); with HCT-15 colon, -25.6% (active); with HT29 colon, -47.2% (active). Moreover, the growth in the test with SNB-75 CNS was 75.9%; in the test on SNB-19 CNS, 94.9%; with U251 CNS it was 56.1%; in the test with PC-3 prostate it was 69.5%; in the test with SK-MEL-5 melanoma, 5.4% (active); with UACC-62 melanoma it was -57.8% (active). For the same molecule, in the test on LOX IMVI melanoma, the growth is -89.9% (active).

As to `COc1c(B(O)O)cccc1-c1nc2ccc3[nH]ncc3c2c2c1CCCC2`, the growth in the test on DU-145 prostate was 11.1%; in the test on K-562 leukemia, 38.5%; in the test with MALME-3M melanoma it was 82.6%; with MDA-MB-231 breast it was 25.2%; in the test on RXF 393 renal, -15.8% (active); with SF-268 CNS, 23.2%. In addition, the growth is 34.8% with SF-295 CNS; 0.769% (active) in the test on SF-539 CNS; 34% in the test with UACC-257 melanoma; 58.1% with M14 melanoma; 25.4% with HCT-15 colon; 37.9% in the test with HT29 colon. Further, the growth is -2.29% (active) with SNB-75 CNS; 12.5% in the test with SNB-19 CNS; 13.2% in the test on U251 CNS; 18.4% in the test with PC-3 prostate; 42.3% in the test on SK-MEL-5 melanoma; 26.6% with UACC-62 melanoma. Moreover, the growth with LOX IMVI melanoma was -15.4% (active).

Consider `COc1cccc2nc(Nc3cccc(NC(=O)c4cc(N5CCOCC5)cc(C(F)(F)F)c4)c3)ccc12`, for which the growth is 59.9% in the test with DU-145 prostate; 45% with K-562 leukemia; 91.3% in the test on MALME-3M melanoma; 93.3% with MDA-MB-231 breast; 51.4% in the test with RXF 393 renal; 59.9% in the test with SF-268 CNS. Also, the growth in the test with SF-295 CNS was 58.4%; with SF-539 CNS, 82%; in the test with UACC-257 melanoma, 57.1%; in the test with M14 melanoma, 52.5%; in the test on HCT-15 colon, 48.2%; in the test with HT29 colon, 43.4%. In addition, the growth is 50.1% in the test on SNB-75 CNS; 74.6% in the test with SNB-19 CNS; 50.6% with U251 CNS; 36.8% in the test with PC-3 prostate; 42.7% with SK-MEL-5 melanoma; 71.4% in the test on UACC-62 melanoma. In the test on LOX IMVI melanoma, the growth is 56%.

Consider `COc1cc2nccc(Oc3ccc(NC(=O)C4(C(=O)Nc5c(F)cc(F)cc5F)CC4)cc3)c2cc1Oc1ccc(N)cn1`, for which the growth was 80.7% in the test with DU-145 prostate; 7.69% (active) with K-562 leukemia; 59% in the test with MALME-3M melanoma; 65.9% with MDA-MB-231 breast; 65.8% in the test with RXF 393 renal; 55.5% in the test with SF-268 CNS. Also, the growth in the test with SF-295 CNS was 30.6%; in the test with SF-539 CNS, 21.2%; with UACC-257 melanoma it was 53.8%; with M14 melanoma it was 56.9%; in the test with HCT-15 colon, 45.5%; in the test on HT29 colon it was 34.8%. The growth is 21.7% in the test with SNB-75 CNS; 78.7% in the test on SNB-19 CNS; 67.3% with U251 CNS; 51.5% in the test with PC-3 prostate; 29% in the test with SK-MEL-5 melanoma; 24.4% with UACC-62 melanoma. Also, the growth in the test with LOX IMVI melanoma was 49.4%.
